Sampled rows, rich in hits. Any-hit rate of the full collection: about 9.2%.
HttQ103 aggreg – inhibitors of mutant huntingtin aggregate formation in PC12 cells | PC12 HttQ103-GFP aggregates, Acumen cytometry, 40 h | Potency, µM (highest dose often 46.1 µM), inactives show at the top dose activity change, negative = inhibition, usual class: inhibitors | 220,000 tested, 1.1% active | AID 1688; active = well fitted curve in the direction sought with a large enough effect; inconclusive = small, poorly fitted or top-dose-only effect, or another doubt; inactive = no such curve, though single readings can be large; an effect the other way counts as inactive or inconclusive; note: % is set by controls: 0 for no effect and ±100 for the full control effect; nearly all actives have a fitted effect of over 60% in size
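Compounds (qHTS titration) were added to PC12 cells expressing an ecdysone-driven HTT exon 1 Q103–GFP fusion after induction with 100 nM tebufenozide. Aggregate formation was measured as GFP objects in cell lysates.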
HTT cytoprotect – protects HTT-Q103 PC12 cells, measured by ATP; PC12 HTT-Q103 induced, cytoprotection, ATP luminescence, 40 h; 230,000 tested, 0.14% active; Potency, µM (series often up to 56.4 µM), for the others: cytoprotection (ATP increase), usual class: activators; active = well fitted curve in the direction sought with a large enough effect; inconclusive = small, poorly fitted or top-dose-only effect, or another doubt; inactive = no such curve, though single readings can be large; an effect the other way counts as inactive or inconclusive; note: % of control where 0% means no effect; nearly all actives have a fitted effect of over 45% in size
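Quantitative HTS on tebufenozide-induced (100 nM) PC12 cells expressing HTTQ103 exon 1–GFP; compounds tested as a concentration series; survival measured via cellular ATP.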
LMNA splice mod – modulators of lamin A splicing. HeLa LMNA splicing GFP/RFP minigene ratio, 48 h. Potency, µM (titrated, usually from 46.1 µM), for the others: top-dose ratio change, negative = inhibition, actives largely listed as inhibitors. 200,000 tested, 0.01% active. AID 1487; active = well fitted inhibition curve with a large enough effect in the signal ratio, with a control signal flat, not every such curve was filed as active; inconclusive = small, poorly fitted or top-dose-only effect, or effect the other way, or a change in a side signal; the % refers to the signal ratio; note: % is set by controls: 0 for no effect and ±100 for the full control effect
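Read-out is the ratio of GFP to DsRed2 object intensity, acquired by 488 nm laser-scanning cytometry on HeLa lamin A-EGFP minigene reporter cells. Compound incubation 48 hrs at 37 °C in Opti-MEM with 2% FBS; DMSO 0.5% final.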
HPGD inh – HPGD (human) dehydrogenase inhibition | P15428 | purified HPGD, NADH fluorescence kinetic, PGE2 substrate | Potency, µM, for the others: at the highest dose activity change, negative = inhibition, actives largely listed as inhibitors | 150,000 tested, 4.3% active | AID 894; note: % is set by controls: 0 for no effect and ±100 for the full control effect
Target sequence (P15428 whole entry, looked up): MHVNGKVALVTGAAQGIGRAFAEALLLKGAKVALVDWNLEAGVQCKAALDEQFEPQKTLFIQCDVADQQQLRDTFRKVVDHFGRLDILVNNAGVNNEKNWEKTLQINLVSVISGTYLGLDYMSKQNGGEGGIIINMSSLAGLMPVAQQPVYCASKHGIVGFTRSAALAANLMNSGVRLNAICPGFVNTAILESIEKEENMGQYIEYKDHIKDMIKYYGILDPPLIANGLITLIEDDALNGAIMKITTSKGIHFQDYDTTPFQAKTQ
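20 nM HPGD preincubated 15 min at room temperature with compound in 50 mM Tris-HCl pH 8, 0.01% Tween 20. Started with 1 mM NAD+ and 30 uM prostaglandin E2; NADH fluorescence (360/450 nm) read 5 times over 30-s intervals, last minus first.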
ALDH1A1 block – inhibitors of human aldehyde dehydrogenase 1A1; Purified ALDH1A1, NADH fluorescence, propionaldehyde substrate; Potency, µM (series often up to 75.3 µM), inactives show at the top dose activity, negative = inhibition, usual class: inhibitors; 220,000 tested, 7.3% active; AID 1030;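 note: plate controls were no enzyme wells and a reference inhibitor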
JMJD2E inh – JMJD2E (human) inhibition | B2RXH2 | JMJD2E catalytic domain, FDH-coupled NADH fluorescence (FDH is formaldehyde dehydrogenase) | Potency, µM (top dose mostly 57.1 µM), inactives show at the highest dose activity change, negative = inhibition, usual class: inhibitors | 230,000 tested, 1.6% active | AID 2147;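 note: 0% = wells with enzyme and -100% = buffer wells without enzyme; nearly all actives have a fitted effect of over 50% in size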
Target sequence (B2RXH2 1-337 limits assumed): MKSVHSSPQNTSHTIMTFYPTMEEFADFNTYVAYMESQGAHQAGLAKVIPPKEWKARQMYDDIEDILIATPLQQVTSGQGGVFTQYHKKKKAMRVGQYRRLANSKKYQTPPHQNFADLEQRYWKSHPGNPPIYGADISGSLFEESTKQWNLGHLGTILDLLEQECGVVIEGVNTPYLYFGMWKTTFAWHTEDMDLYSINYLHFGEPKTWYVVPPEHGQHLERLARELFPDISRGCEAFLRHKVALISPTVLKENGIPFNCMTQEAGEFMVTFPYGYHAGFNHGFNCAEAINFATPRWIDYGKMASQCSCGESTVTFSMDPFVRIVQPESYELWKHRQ
Numbers without * were called inactive; i = inactive; u = inconclusive; x = no result shown; ! = not active in a repeat; [ ] = another dose, or the depositor's remark. Unless noted, calls come from the whole dose curve; as a rule, active = well fitted inhibition curve with a large enough effect (not every such curve was filed as active); inconclusive = small, poorly fitted or top-dose-only effect, or another doubt; inactive = no such curve, though single readings can be large or run the other way. Potency is the fitted concentration of half-maximal effect.

SMILES	HttQ103 aggreg	HTT cytoprotect	LMNA splice mod	HPGD inh	ALDH1A1 block	JMJD2E inh
COc1ccccc1Cn1nnc2c(=O)[nH]c(C3CCN(C(=O)c4ccc(F)cc4)CC3)nc21	4.0%	-14.9%	13.5%	11.2µM*	-3.1%	5.2%
Cc1ccc2cc(CN(CCN3CCOCC3)Cc3nnnn3Cc3ccco3)c(=O)[nH]c2c1C	15.6%	-15.4%[10 µM]	-2.0%	-5.1%	5.01µM*	-28.2%
Cc1cc(C)nc(N2CCN(C(=O)CCC(=O)Nc3nnc(C(C)C)s3)CC2)n1	2.3%[9.22 µM]	-3.1%[10 µM]	x	x	x	u
C[C@@H](CCc1ccc(O)cc1)NCCc1ccc(O)c(O)c1	x	6.9%	-13.0%	0.7%	-4.3%	20µM*
CCCCSc1nnc(-c2ccccc2N)c(=O)[nH]1	u	-60.7%	0.7%	-10.0%	1.58µM*	u
COc1cc(NC(=O)C2CC2)c(OC)cc1NC(=O)CCC(=O)NC1CCN(Cc2ccccc2)CC1	10.9%	u	1.1%[46 µM]	x	1.9%	6.3%
COc1ccccc1C(=O)N1CCN(Cc2ccc3c(c2)OCO3)CC1	2.82µM*	3.5%[10 µM]	u	-6.4%	8.3%	-0.6%
NS(=O)(=O)c1cc(Br)c(N=Nc2ccc(O)c3ncccc23)c(Br)c1	x	0.9%[10 µM]	x	-2.9%	13.0%[13.5 µM]	x
O=C(c1cc2cc([N+](=O)[O-])ccc2oc1=O)N1CCOCC1	-12.4%[9.22 µM]	7.8%[10 µM]	u	x	12.6µM*	u
COc1ccc(NC(=S)NCCc2ccc(S(N)(=O)=O)cc2)c(OC)c1	-8.2%	x	x	x	22.4µM*	0.2%
Cc1ccc(C)c(Cn2c(SCC(=O)NCc3ccccc3)nc3ccccc32)c1	x	x	-14.4%[46 µM]	x	x	x
N[C@H](CS(=O)O)C(=O)O	x	5.9%[1.9 µM]	x	x	x	x
COc1ccc(CCNCC(O)c2ccccc2)cc1 (stereo unspecified)	1.5%[9.22 µM]	-22.5%[10 µM]	x	x	-4.9%	7.94µM*
COc1ccc(-c2nc3sc(CCNC(=O)C(=O)Nc4c(C)cccc4C)c(C)n3n2)cc1	x	x	5.3%[46 µM]	x	x	x
Cc1cccc(NC(=O)c2c(C)cc(C)nc2SCC(=O)c2ccccc2)c1	x	x	-17.4%[46 µM]	x	x	x
Cc1ccc(O)c(C(=O)c2cnc3c(c2)CN(CCC(C)C)C(=O)N3)c1	5.1%	u	u	-20.2%	u	-7.4%
COCCNC(=O)C1(C)Oc2ccccc2NC1=O (stereo unspecified)	1.1%	9.5%	0.2%	-0.4%	6.9%	3.3%
Cc1ccc(N(C)C(=O)N2CCN(S(=O)(=O)c3ccc4ccccc4c3)CC2)cc1	11.2µM*	11.2%[10 µM]	6.6%	-4.1%	u	1.8%
O=C(O)CC1S/C(=N/N=C/c2ccc(Br)cc2)N(c2ccccc2)C1=O (stereo unspecified)	-7.1%	-39.0%	x	x	14.1µM*	-10.7%
COc1ccccc1C(=O)NC(=S)NNC(=O)c1sc2ccccc2c1Cl	-26.3%	u	-5.8%	31.6µM*	-5.0%	0.8%
COc1cc2c(C(=O)N3CCN(Cc4ccc5c(c4)OCO5)CC3)cn(C)c(=O)c2cc1OC	-3.3%	1.6%[10 µM]	-2.2%	-13.0%	2.51µM*	u
Cc1oc(-c2cccc(C(F)(F)F)c2)nc1CN1CCOCC1	u	-77.7%[10 µM]	u	x	u	-6.2%
CCOC(=O)CNC(=O)C1c2ccccc2C(=O)N(c2ccc(OC)cc2)C1c1ccc(OC)cc1 (stereo unspecified)	3.5%	4.1%	10.1%	-15.4%	28.2µM*	-10.9%
CCCCC/C=C\C/C=C\C/C=C\C=C\C1CCCC(=O)O1 (stereo unspecified)	x	-3.7%	x	-5.5%	2.2%	-2.0%
O=C1CC(N2CCC(c3nc4ccccc4o3)CC2)C(=O)N1Cc1cccs1 (stereo unspecified)	23.9%	1.2%	-8.6%	3.0%	u	-2.3%
SMILES	HttQ103 aggreg	HTT cytoprotect	LMNA splice mod	HPGD inh	ALDH1A1 block	JMJD2E inh
COc1ccc(CN2C(=O)C(O)(CC(=O)c3c(C)n[nH]c3C)c3ccccc32)cc1OC (stereo unspecified)	7.9%	0.5%	-4.3%	-3.6%	3.55µM*	1.1%
Cc1cc(C)c2c3c(sc2n1)C(=O)N(c1ccccc1)CC(=O)N3	3.7%[9.22 µM]	2.9%[10 µM]	x	x	x	5.3%
COc1ccc(CC(=O)OCC(=O)Nc2ncc(Cl)cc2Cl)cc1	-4.0%	6.9%	9.4%	-4.9%	3.4%	-3.5%
CN1CC2(C)OC(=O)C(Cl)=C2CC1c1ccccc1 (stereo unspecified)	-17.0%	x	-9.1%	-1.7%	12.6µM*	6.8%
Cc1ccc2cc(CN(Cc3ccc(F)cc3)Cc3nnnn3C3CCCC3)c(=O)[nH]c2c1	25.1µM*	-5.5%[1.9 µM]	3.6%	-26.4%	14.1µM*	u
C=CCN1C(=O)C2C3C=CC(C2C1=O)C1C2C(=O)N(CC=C)C(=O)C2C31 (stereo unspecified)	18.2%[9.22 µM]	16.5%[10 µM]	x	x	0.708µM*	-4.7%
O=C(COC(=O)Cc1ccsc1)NCc1ccccc1	29.9%	18.0%[1.9 µM]	-10.7%	-4.4%	5.2%	-5.1%
COc1ccc(N=N/C(=C\O)C(=O)c2ccco2)cc1	-9.6%	14.0%[10 µM]	-12.9%[46 µM]	x	7.94µM*	-0.8%
COC(=O)C1Sc2[nH]c(=O)sc2C2c3ccccc3OC(=O)C12 (stereo unspecified)	3.2%	-27.8%	-15.4%	-1.6%	u	2.2%
C=CCn1cc(/C=C2/NC(=O)NC2=O)c2ccccc21	-6.8%[9.22 µM]	3.7%[10 µM]	x	x	x	-12.3%
Cc1ccc2nc(NC(=O)c3ccc4ncsc4c3)sc2c1	1.1%	8.8%[10 µM]	-4.4%	u	u	i
O=c1cc(-c2ccccc2)nc(SCc2nc(-c3cccc(C(F)(F)F)c3)no2)[nH]1	x	x	13.3%[46 µM]	x	x	x
COc1ccc(C(=O)N[C@H](C(=O)OCC(=O)NC(=O)c2cccn2C)C(C)C)cc1	12.9%	7.7%[1.9 µM]	-11.7%	-9.8%	8.9%	3.4%
N#Cc1c(Cl)nsc1NC(=O)c1ccccc1	3.98µM*	-108.0%	x	x	u	-3.2%
NNC(=O)c1cccc(COc2ccc(Br)cc2)c1	u	-12.5%[10 µM]	-10.4%	-6.2%	0.631µM*	-0.9%
O=C(CNc1ccccc1)N/N=C/c1c[nH]c2ccccc12	1.9%	13.5%[10 µM]	-13.5%	0.126µM*	-2.9%	0.3%
O=C(NCc1ccc2c(c1)OCO2)C1CCN(S(=O)(=O)N2CCCCC2)CC1	-2.6%	x	u	-7.8%	5.01µM*	14.6%
O=C(O)Cc1cccc2c(=O)cc(-c3ccccc3)oc12	x	3.4%[10 µM]	x	-4.7%	-4.7%[13.5 µM]	x
O=C(N/C(=C\c1ccc(Br)cc1)C(=O)N1CCCC1)c1ccccc1F	0.4%[9.22 µM]	0.4%[10 µM]	x	x	u	u
COc1ccc(-c2cn(-c3ccc(Br)cc3)c3[n+]2CCS3)cc1	-26.3%	8.7%[10 µM]	u	-8.5%	13.3%	14.7%
Cc1cc(Nc2cccc([N+](=O)[O-])c2)n2c(nc3ccccc32)c1C#N	2.82µM*	-1.7%[10 µM]	u	-6.7%	6.3%	-24.1%
COc1ccc(OCCSc2nc(N)cc(N)n2)cc1	-14.1%	-37.6%	3.3%	25.1µM*	u	0.4%
